For five compounds, z-score and composite z-score results are on record in PubChem BioAssay.

Molecules are shown by their SMILES. Activity calls are given as the source filed them.

A short description of experiment [1]: optical density shifts of acrAB sulA E. coli – strain DRC41, OD650, 48 h, E. coli filamentation inducer project, primary screen (AID 1152).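 Also: E. coli MC1000 strain DRC41 lacking acrAB efflux pump and sulA.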 As to conditions: higher = more signal, called active from +8 up or from −8 down.
Experiment [2] in a line: probe aLefty1 binding on compound microarray – biochemical, small-molecule microarray, 635/667 nm fluorescence, primary screen (AID 1153).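 Also: score merges spot fluorescence with signal-to-noise ratio from the scanned slide images.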 As to conditions: higher = more signal.
Experiment [3] is described as follows: plasmodial surface anion channel blockers, osmotic lysis – cell-based, P. falciparum Indochina, OD700, 1 h, primary screen (AID 1154). As to conditions: P. falciparum Indochina infected RBC osmotic lysis, higher = more signal, called active from +8 up or from −8 down.
The nature of experiment [4]: plasmodial surface anion channel blockers, osmotic lysis – cell-based, P. falciparum Indochina, OD700, 2 h, primary screen (AID 1155).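 Also: lysis reports solute entry through the parasite surface anion channel PSAC.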 As to conditions: P. falciparum Indochina infected erythrocytes, higher = more signal, called active from +8 up or from −8 down.
Experiment [5] can be described thus: changes in parasitized red cell lysis, either direction – P. falciparum Indochina, OD700, 3 h, PSAC antagonist project, primary screen (AID 1156). As to conditions: P. falciparum-infected erythrocytes, osmotic lysis, higher = more signal, called active from +8 up or from −8 down.
Experiment [6] is described as follows: plasmodial surface anion channel blockers, osmotic lysis – cell-based, P. falciparum Indochina, OD700, 18 h, primary screen (AID 1157). As to conditions: P. falciparum Indochina infected erythrocytes, osmotic lysis OD700, 18 h; higher = more signal, called active from +8 up or from −8 down.
The nature of experiment [7]: S6 kinase pathway phospho-S6 level changes – cell-based, A549, cytoblot, luminescence, serum-stimulated, primary screen (AID 1158).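 Also: serum-stimulated A549 lung adenocarcinoma cells; signal is phosphorylated S6 detected by cytoblot immunostaining with HRP secondary.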 As to conditions: 5 h, higher = more signal.
The target in experiment [8] is NADPH oxidase 2 (Homo sapiens) (UniProt P04839). As to the kind of experiment: compounds shifting NOX2 Amplex Red fluorescence – cell-based, HEK293-NOX2, PMA-stimulated, NOX inhibitor project, primary screen (AID 1159). Also: test concentration not given here. As to conditions: 45 min, higher = more signal, called active from +8 up or from −8 down.
NADPH oxidase 2 (Homo sapiens), sequence (P04839 whole entry, looked up): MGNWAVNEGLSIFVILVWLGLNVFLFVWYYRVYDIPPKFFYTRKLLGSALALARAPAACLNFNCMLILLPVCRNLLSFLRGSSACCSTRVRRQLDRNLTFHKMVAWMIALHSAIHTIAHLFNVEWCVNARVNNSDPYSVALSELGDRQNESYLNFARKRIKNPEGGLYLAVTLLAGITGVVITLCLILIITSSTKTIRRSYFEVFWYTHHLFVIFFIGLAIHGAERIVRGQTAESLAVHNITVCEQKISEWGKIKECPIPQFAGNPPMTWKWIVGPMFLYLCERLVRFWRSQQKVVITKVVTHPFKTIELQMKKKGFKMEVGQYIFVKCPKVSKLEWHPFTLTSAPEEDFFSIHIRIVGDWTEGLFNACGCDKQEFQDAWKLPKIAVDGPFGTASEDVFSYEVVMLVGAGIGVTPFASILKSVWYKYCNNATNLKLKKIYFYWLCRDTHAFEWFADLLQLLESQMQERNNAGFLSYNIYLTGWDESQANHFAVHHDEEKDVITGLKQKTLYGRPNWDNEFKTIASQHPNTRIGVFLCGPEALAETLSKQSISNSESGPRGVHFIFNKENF
Experiment [9] concerns the target NADPH oxidase 4 (Homo sapiens) (UniProt Q9NPH5). As to the kind of experiment: compounds shifting NOX4 Amplex Red fluorescence – cell-based, HEK293-NOX4, tetracycline-induced, NOX inhibitor project, primary screen (AID 1160). As to conditions: HEK293-NOX4, Amplex Red H2O2 fluorescence, 45 min; higher = more signal, called active from +8 up or from −8 down.
Experiment [10] deals with NADPH oxidase 5 (Homo sapiens) (UniProt Q96PH1). As to the kind of experiment: compounds shifting NOX5 Amplex Red fluorescence – cell-based, HEK293-NOX5, NOX inhibitor project, primary screen (AID 1161). As to conditions: HEK293-NOX5, ionomycin, 45 min, higher = more signal.
NADPH oxidase 5 (Homo sapiens), sequence (Q96PH1 whole entry, looked up): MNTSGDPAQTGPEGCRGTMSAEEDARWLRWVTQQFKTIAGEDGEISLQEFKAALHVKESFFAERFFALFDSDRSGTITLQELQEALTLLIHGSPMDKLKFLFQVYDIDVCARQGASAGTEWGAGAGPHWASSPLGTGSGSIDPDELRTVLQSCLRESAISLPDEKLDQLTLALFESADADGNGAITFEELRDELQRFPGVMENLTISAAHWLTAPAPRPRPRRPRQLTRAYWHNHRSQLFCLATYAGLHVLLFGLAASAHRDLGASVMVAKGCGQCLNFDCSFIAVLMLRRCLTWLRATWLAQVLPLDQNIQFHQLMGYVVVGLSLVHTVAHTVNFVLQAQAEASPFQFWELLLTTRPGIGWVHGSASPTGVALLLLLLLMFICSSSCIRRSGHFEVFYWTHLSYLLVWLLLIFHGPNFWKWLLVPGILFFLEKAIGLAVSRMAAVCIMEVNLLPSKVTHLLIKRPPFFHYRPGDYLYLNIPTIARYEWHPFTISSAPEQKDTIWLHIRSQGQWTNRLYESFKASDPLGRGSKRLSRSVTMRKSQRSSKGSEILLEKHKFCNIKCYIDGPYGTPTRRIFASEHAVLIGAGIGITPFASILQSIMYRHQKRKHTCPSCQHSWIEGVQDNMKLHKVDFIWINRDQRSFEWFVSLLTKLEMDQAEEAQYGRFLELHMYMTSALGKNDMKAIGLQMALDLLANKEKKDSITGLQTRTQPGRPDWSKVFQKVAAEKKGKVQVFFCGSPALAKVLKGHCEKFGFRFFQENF
A short description of experiment [11]: compound effects on lung adenocarcinoma cell viability – A549, calcein-AM fluorescence, 48 h, basal, profiling panel (AID 1162). Also: test concentration not given here. As to conditions: higher = more signal.
Experiment [12] is described as follows: compound effects on differentiated 3T3-L1 adipocyte viability – cell-based, 3T3-L1 adipocytes, calcein-AM fluorescence, 48 h, basal, profiling panel (AID 1163). Also: test concentration not given here. As to conditions: 3T3-L1 adipocytes viability, higher = more signal.
The nature of experiment [13]: compound effects on hepatocellular carcinoma cell viability – HepG2, calcein-AM fluorescence, 48 h, basal, profiling panel (AID 1164). Also: test concentration not given here. As to conditions: higher = more signal.
Experiment [14] in a line: compound effects on multiple myeloma cell viability – MM1S, calcein-AM fluorescence, 48 h, basal, profiling panel (AID 1165). Also: test concentration not given here. As to conditions: higher = more signal.
Experiment [15] can be described thus: calcein-AM signal in unstimulated myeloma cells – cell-based, calcein-AM fluorescence, 48 h, PK04 Diversity Set, profiling panel (AID 1166).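 Also: cells grown under basal conditions without added stimulus; test concentration not given here.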 As to conditions: RPMI8226 myeloma viability, higher = more signal.
Experiment [16] in a line: JC-1 mitochondrial signal, unstimulated HepG2 cells – cell-based, JC-1 fluorescence, 24 h, 100 nL compound, profiling panel (AID 1167). Also: test concentration not given here. As to conditions: HepG2 mitochondrial potential, higher = more signal.
Experiment [17] can be described thus: JC-1 mitochondrial signal, unstimulated adipocytes – cell-based, JC-1 fluorescence, 3T3-L1 adipocytes, 24 h, 100 nL compound, profiling panel (AID 1168). Also: test concentration not given here. As to conditions: JC-1 mitochondrial fluorescence, higher = more signal, called active from +8 up or from −8 down.
The nature of experiment [18]: JC-1 mitochondrial signal, unstimulated myeloma cells – cell-based, JC-1 fluorescence, RPMI8226, 24 h, 100 nL compound, profiling panel (AID 1169). Also: test concentration not given here. As to conditions: JC-1 mitochondrial potential fluorescence, higher = more signal.
Experiment [19] can be described thus: JC-1 mitochondrial signal, unstimulated MM1S myeloma – cell-based, JC-1 fluorescence, 24 h, 100 nL compound, profiling panel (AID 1170). Also: test concentration not given here. As to conditions: MM1S mitochondrial potential, higher = more signal.
A short description of experiment [20]: resazurin metabolic signal in A549 cells – cell-based, resazurin fluorescence, 24 h, PK04 Diversity Set, profiling panel (AID 1171). Also: test concentration not given here. As to conditions: A549 viability, higher = more signal, called active from +8 up or from −8 down. (In general: Alamar Blue is a resazurin reagent that responds to reducing activity.)

NADPH oxidase 4 (Homo sapiens), sequence (Q9NPH5 whole entry, looked up): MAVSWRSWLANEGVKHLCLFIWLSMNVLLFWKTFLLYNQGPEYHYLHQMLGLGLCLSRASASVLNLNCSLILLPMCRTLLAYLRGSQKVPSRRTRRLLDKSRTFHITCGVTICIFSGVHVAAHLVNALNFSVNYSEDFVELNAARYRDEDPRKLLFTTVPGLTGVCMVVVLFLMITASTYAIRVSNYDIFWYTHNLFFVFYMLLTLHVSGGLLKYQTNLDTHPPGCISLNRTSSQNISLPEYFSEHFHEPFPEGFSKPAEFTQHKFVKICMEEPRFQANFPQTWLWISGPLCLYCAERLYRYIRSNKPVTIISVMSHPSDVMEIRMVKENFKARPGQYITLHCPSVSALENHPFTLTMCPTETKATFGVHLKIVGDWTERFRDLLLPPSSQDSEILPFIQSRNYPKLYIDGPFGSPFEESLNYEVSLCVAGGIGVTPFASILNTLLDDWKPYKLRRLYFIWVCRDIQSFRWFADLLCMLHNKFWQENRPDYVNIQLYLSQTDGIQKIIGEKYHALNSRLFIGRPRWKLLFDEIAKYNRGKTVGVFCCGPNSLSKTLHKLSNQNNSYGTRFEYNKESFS

With `CCOC(=O)[C@H](CC(C)C)NC(=O)CCC1CC(OC(=O)NCc2ccc3c(c2)OCO3)CC2(CCCC(COC(=O)NCC(c3ccccc3)c3ccccc3)O2)O1` (stereo not given in full), the z-score in [1] was 0.0056 (inactive); in experiment [3], 2.08 (inactive); in experiment [4], 0.316 (inactive); in [5], -0.532 (inactive); in experiment [6] it was -0.071 (inactive); in experiment [7] it was -0.438. Moreover, the z-score in experiment [8] is -0.312 (inactive); in experiment [9] it was 1.03 (inactive); in experiment [10], 0.698; in experiment [11] it was -0.338; in experiment [12], -0.335; in experiment [13] it was -0.312. For the same compound, the z-score in experiment [14] was -3.41; in [15], 0.592; in experiment [16], -0.106; in experiment [17] it was 0.604 (inactive); in [18], -0.828; in [19], 0.0369. Also, the z-score in experiment [20] is 0.577 (inactive). The compound further had a composite z-score in [2] of -0.106.
On to `CC1O[C@H]2C3=C(C(=O)[C@@H]4O[C@@H]4[C@H]3O)[C@@H]1C1[C@@H](C)OC=C3[C@H](O)C4O[C@@H]4C(=NOCc4ccccc4)[C@]312` (stereo not given in full), for which the z-score in [1] is -0.259 (inactive); in experiment [3], 1.3 (inactive); in [4], 0.184 (inactive); in experiment [5], 0.0322 (inactive); in experiment [6], 0.0995 (inactive); in experiment [7], -0.871. Also, the z-score in experiment [8] is 0.32 (inactive); in experiment [9] it was 0.584 (inactive); in [10], 0.445; in experiment [11], -0.434; in [12], 0.145; in experiment [13] it was -1.65. The z-score in experiment [14] is -3.58; in experiment [15], -3.71; in experiment [16] it was -2.66; in experiment [17], 0.435 (inactive); in [18], -0.856; in [19], -2.28. Further, the z-score in experiment [20] is -0.989 (inactive). Moreover, the composite z-score in experiment [2] is -0.184.
`CO[C@@H]1COC(=O)[C@@H](C)NC(=O)CC=C[C@@H](C)[C@H](NS(=O)(=O)c2ccc(C)cc2)COC(=O)[C@H](C)NC(=O)CC=C[C@H]1C`: the z-score in experiment [1] is 0.69 (inactive); in experiment [3], 0.079 (inactive); in experiment [4], -0.121 (inactive); in [5], -0.361 (inactive); in experiment [6] it was -0.0378 (inactive); in experiment [7] it was -0.363. Also, the z-score in experiment [8] is 0.931 (inactive); in experiment [9], 0.649 (inactive); in [10] it was -0.165; in experiment [11], 0.458; in [12], 0.177; in [13] it was 0.196. Further, the z-score in experiment [14] was -0.0848; in experiment [15] it was -0.036; in experiment [16], -0.125; in [17], -0.172 (inactive); in experiment [18], 0.51; in experiment [19] it was 0.468. Besides, the z-score in [20] is 1.33 (inactive). For the same compound, in experiment [2], the composite z-score was -0.145.
On to `CC(CCN1CCCc2nc(C)c(C)cc21)=NOC(C)CN1CCCCc2nc(C)c(C)cc21` (stereo not given), for which the z-score in experiment [1] is -0.702 (inactive); in experiment [3], 2.12 (inactive); in [4], 0.193 (inactive); in [5] it was 0.564 (inactive); in experiment [6], 0.415 (inactive); in experiment [7], -0.775. The z-score in experiment [8] is -0.397 (inactive); in experiment [9], -1.71 (inactive); in [10], -0.496; in experiment [11], -0.37; in experiment [12], -0.219; in [13], -0.508. Moreover, the z-score in experiment [14] is -0.675; in [15], -0.388; in [16], 1.83; in experiment [17], -1.86 (inactive); in [18], 0.264; in experiment [19], 0.547. Moreover, in [20], the z-score is -0.0774 (inactive). This compound showed a composite z-score in experiment [2] of 0.123.
Take `C=CC[C@@H]1C=C[C@H](ON=C(C)CCC(=O)OC[C@H]2O[C@H](C#Cc3ccccc3)C=C[C@@H]2Oc2ccc(C)cc2)[C@@H](CO)O1`: the z-score was -1.44 (inactive) in [1]; 28 (active) in experiment [3]; 6.05 (inactive) in experiment [4]; 0.068 (inactive) in [5]; 1.57 (inactive) in [6]; -0.383 in experiment [7]. Further, the z-score is -0.367 (inactive) in experiment [8]; 0.0773 (inactive) in [9]; -0.431 in experiment [10]; 0.572 in [11]; -0.48 in experiment [12]; -0.0329 in experiment [13]. The z-score in experiment [14] was 0.551; in experiment [15], -0.737; in [16], -0.429; in [17] it was -0.311 (inactive); in experiment [18], -0.759; in experiment [19] it was -1.08. Besides, the z-score in [20] is 0.231 (inactive). This compound also returned a composite z-score in [2] of 0.0594.
